# PubChem BioAssay AID449762 (Southern Research Specialized Biocontainment Screening …, 2010)
# Several values for one entry are separate records, joined by “and”; a condition that tells them apart may be missing. Equal entries are not always repeated. The campaign covered roughly 330,000 compounds. About 1,900 (0.58%) were called active. About 4% were inconclusive and are not listed. Only a sample is shown. Measured potencies and affinities stand elsewhere. Unmarked numbers belong to inactive results. Cut-off read from the data, not from the text of the source: inconclusive = inhibition above about 70% without an active follow-up result; inactive = below that.
# Experiment: M. tuberculosis growth inhibition, HTS (AID 449762);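 note: bacterial growth assessed after seven days of incubation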
# Settings: M. tuberculosis H37Rv growth inhibition, 7H9 media; at 25 µM; hits give high values
row,Compound,inhibition
1,COc1cc(CNC(C)c2ccccc2)c(Br)cc1OCC(N)=O (stereo not given),-3.38%
2,Oc1ccc(-c2cn3c(n2)SCC3)cc1,-2.38%
3,c1ccc(-c2cn3c(n2)SCC3)cc1,-1.11%
4,COc1ccc(NC(=O)c2cc(-c3ccc(C)cc3)on2)cc1OC,-6.33%
5,COc1cc2c(cc1OC)C(c1cc(Br)ccc1O)N(C(C)=O)CC2 (stereo not given),-0.81%
6,COc1cc2c(cc1OC)C(C1C(=O)CCCC1=O)N(C(=O)CCl)CC2 (stereo not given),2.64%
7,Cc1ccc(S(=O)(=O)N2[C@@H](c3ccc(Br)cc3)C(C(=O)O)=CC[C@H]2c2ccc3c(c2)OCO3)cc1,3.53%
8,CCOC(=O)c1cnc(SC2CC(=O)N(c3ccc(C)cc3)C2=O)nc1N (stereo not given),-12.6%
9,CCOC(=O)c1cnc(SC2CC(=O)N(c3ccccc3)C2=O)nc1N (stereo not given),-5.11%
10,CC(C)(C)OC(=O)C[C@H]1C/C=C\C[C@H](CC(=O)NCCO)C(=O)N2CCC[C@@H]2COC1=O,2.79%
11,CSc1ccc(CN2CCC(CO)(Cc3ccc(Cl)cc3)CC2)cc1,2.5%
12,CNC(=O)NC(=O)COC(=O)CCc1nc(=O)c2ccccc2n1C,2.07%
13,Cn1nnnc1Sc1ncnc2scc(-c3ccccc3)c12,15.1%
14,Cn1nnnc1Sc1ncnc2scc(-c3cccc4ccccc34)c12,61.1%
15,COc1cc(C(=O)Nc2cccc(-n3cnnn3)c2)cc(OC)c1OC,-9.02%
16,CC1(C)CC(=O)C(=Cc2cn(-c3ccccc3)nc2-c2ccccc2)C(=O)C1,14.4%
17,Cc1ccc(-c2nn(-c3ccccc3)cc2C=C2C(=O)CC(C)(C)CC2=O)cc1,28.4%
18,CC1C=CCC2C(=O)N(c3cccc(C(=O)NCc4ccccc4)c3)C(=O)C12 (stereo not given),0.47%
19,COc1ccc(-c2cn3cc(C)ccc3n2)cc1OC,-0.94%
20,COc1ccc(-c2cn3cc(Cl)ccc3n2)cc1OC,35.8%

row,Compound,inhibition
1,Cc1ccc(CN(C)C(=O)C2CCC(=O)N(C3CCCCCC3)C2)cc1 (stereo not given),0.77%
2,OCCC1CN(Cc2cccn2-c2cccnc2)CCN1C1CCCCC1 (stereo not given),-3.37%
3,CO/N=C/NC(=O)NOCc1c(Cl)cccc1Cl,-5.31%
4,NC(=O)NOCc1c(Cl)cccc1Cl,-2.55%
5,CN(C(=O)c1ccc2nc(N)sc2c1)c1ccccc1,-7.17%
6,COc1ccc(NC(=O)/C(=C\c2cccs2)NC(=O)c2ccco2)cc1,6.87%
7,CCOC(=O)N1CCN(C(=O)CCCN2C(=O)CSc3nc(C)cc(C)c32)CC1,0.43%
8,COc1ccc(NC(=O)CCl)cn1,55.6%
9,COc1ccc(CS(=O)(=O)/C(Cl)=C(/Cl)C(=O)Nc2ccc(OC)nc2)cc1,35%
10,COc1ccc(S(=O)(=O)N2CCOCC2)cc1NC(=O)CCCOc1ccc(Cl)cc1C,-8.9%
11,COc1ccccc1-n1c(-c2ccccc2)c[n+]2c1CCc1ccccc1-2,10.8% and 4.8%
12,COc1ccc(-n2c(-c3ccc(Cl)cc3)c[n+]3c2CCCCC3)cc1,-4.69%
13,O=c1cccc2n1C[C@@H]1C[C@@H]2CN(CC(O)c2ccc([N+](=O)[O-])cc2)C1 (stereo not given in full),9.8%
14,COc1ccccc1C(=O)COC(=O)c1cc([N+](=O)[O-])ccc1N1CCOCC1,32.4%
15,Cc1ccccc1Nc1c(-c2ccccn2)nc2c(C)cccn12,1.32%
16,Cc1cccn2c(Nc3ccccc3)c(-c3ccccn3)nc12,67.1%
17,CCN(CC)C(=O)CSc1nnc(-c2ccc(S(=O)(=O)NCc3ccccc3Cl)cc2)o1,5.34%
18,CSc1nnc(-c2ccc(Cl)cc2Cl)o1,26.3%
19,COc1ccccc1-c1nnc(SCC(=O)Nc2ccc(Cl)cc2Cl)o1,-3.38%
20,Cc1ccc(C(=O)CSc2nnc(-c3c[nH]c4ccccc34)o2)cc1,0.92%

row,Compound,inhibition
1,CCN(CC)C(=O)CSc1nnc(-c2c[nH]c3ccccc23)o1,1.41%
2,CCSc1nnc(-c2ccc(S(=O)(=O)NCc3cccs3)cc2)o1,-2.17%
3,C/C(=N\O)c1noc(C)c1C(=O)Nc1nccs1,-2.68%
4,O=S(=O)(c1cccc(-c2cn3ccccc3n2)c1)N1CCCCC1,0.63%
5,CCOC(=O)[C@H]1NN=C(C(=O)OC)[C@@H]1c1ccccc1,-5.97%
6,COCCOC(=O)N/C=C\c1nc2ccccc2c(=O)[nH]1,-1.7%
7,COc1ccc(C2C(C(=O)N3CCN(C)CC3)c3cc(OC)c(OC)cc3C(=O)N2C)cc1 (stereo not given),11%
8,CC(=O)c1ccc(NC(=O)C(C)O/N=C(\N)c2ccccc2)cc1 (stereo not given),1.95%
9,CCCc1ccc(-c2cc(C(=O)NC3=NCCS3)c3ccccc3n2)cc1,-0.06%
10,CC1CCCC(NC(=O)COC(=O)c2ccc(S(=O)(=O)N3CCOCC3)cc2)C1C (stereo not given),-1.74%
11,Cc1ccc(C(=O)NNC(=O)c2csc(N3CCOCC3)n2)o1,0.22%
12,Cc1nn(-c2ccccn2)c2c1-c1nc(N)ncc1CC2,0.53%
13,Cc1nn(-c2ccc(F)cc2F)c2c1-c1nc(N3CCCC3)ncc1CC2,69.4%
14,CCO/C=N/Nc1nc(C(F)(F)F)nc2c1cnn2Cc1ccccc1,60.4%
15,COc1ccc(OC)c(NC(=O)c2ccc(OCC(=O)N3CCOCC3)c(OC)c2)c1,1.16%
16,CCNc1nc(CN2CCCCC2)nc2scc(-c3ccccc3)c12,40.7%
17,CN(Cc1ccccc1)c1nc(CN2CCOCC2)nc2scc(-c3ccccc3)c12,5.04%
18,Cc1ccc(NC(=O)NCc2nc3ccccc3n2C)cc1,-2.85%
19,O=C(Nc1ccccc1[N+](=O)[O-])C1=C(O)CCn2c1nc1ccccc12,-3.87%
20,COC(=O)CN1C(=O)N(c2ccccc2)C(N(O)C(=O)Nc2ccccc2)C1(C)C (stereo not given),2.21%
